Data from PubChem BioAssay AID1159580 (chemical genetic matrix, 2015).
“And” between values parts separate entries of the source, which are not always exact repeats. Equal values may be shown once. The whole screen tested about 5,500 compounds, of which about 2,000 (36%) were called active. About 18% were inconclusive and are not listed. Cut-off read from the data, not from the text of the source: active = normalized growth mostly below about 0.91 (no sharp cut-off); inconclusive = no clear call, values can overlap the other calls; inactive = mostly above about 0.92. This is one part of the list.

Assay: chemical genetic growth profiling, strain panel (AID 1159580);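 note: tested at 20 µM; growth read once vehicle control cultures reached saturation at 30 °C; 1 = growth at the plate median or of vehicle wells; lower values mean less growth of the strain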
Conditions: S. cerevisiae deletion strains, growth OD

Measured: normalized growth

COc1ccc(-c2cc(=O)c3ccccc3o2)cc1
0.277 (active) and 0.975 (inactive): locus YJL095W, strain BCK1, stronger effect = lower value
0.398 (active) and 0.992 (inactive): locus YHR030C, strain SLT2, stronger effect = lower value
inactive: locus YBR021W, strain FUR4, stronger effect = lower value 0.949 | locus YBR229C, strain ROT2, stronger effect = lower value 0.932 | locus YCR088W, strain abp1, stronger effect = lower value 0.926 | locus YDL005C, strain med2, stronger effect = lower value 0.919 | locus YDL185W, strain tfp1, stronger effect = lower value 0.907 | locus YDR001C, strain nth1, stronger effect = lower value 0.923 | locus YDR069C, strain doa4, stronger effect = lower value 0.926 | locus YDR159W, strain sac3, stronger effect = lower value 0.998 | locus YDR334W, strain swr1, stronger effect = lower value 0.943 | locus YER110C, stronger effect = lower value 0.927 | locus YFR010W, strain ubp6, stronger effect = lower value 0.911 | locus YGL078C, strain dbp3, stronger effect = lower value 0.933 | locus YGL227W, strain vid30, stronger effect = lower value 0.92 | locus YGR252W, strain gcn5, stronger effect = lower value 0.824 | locus YHR079C, strain IRE1, stronger effect = lower value 1 | locus YHR094C, strain hxt1, stronger effect = lower value 0.939 | locus YIL125W, strain kgd1, stronger effect = lower value 0.949 | locus YJL115W, strain asf1, stronger effect = lower value 0.915 | locus YJL129C, strain trk1, stronger effect = lower value 0.916 | locus YJL134W, strain LCB3, stronger effect = lower value 0.928 | locus YJL154C, strain vps35, stronger effect = lower value 0.938
active: locus YAL013W, strain DEP1, stronger effect = lower value 0.682 | locus YAL021C, strain ccr4, stronger effect = lower value 0.888 | locus YAL026C, strain drs2, stronger effect = lower value 0.828 | locus YAL030W, strain snc1, stronger effect = lower value 0.905 | locus YBL061C, strain skt5, stronger effect = lower value 0.869 | locus YBR009C, strain hhf1, stronger effect = lower value 0.725 | locus YBR023C, strain chs3, stronger effect = lower value 0.811 | locus YBR171W, strain sec66, stronger effect = lower value 0.869 | locus YBR231C, strain swc5, stronger effect = lower value 0.857 | locus YBR279W, strain paf1, stronger effect = lower value 0.881 | locus YCL011C, strain gbp2, stronger effect = lower value 0.809 | locus YCL016C, strain dcc1, stronger effect = lower value 0.781 | locus YCL029C, strain bik1, stronger effect = lower value 0.753 | locus YCL061C, strain MRC1, stronger effect = lower value 0.833 | locus YCL069W, strain vba3, stronger effect = lower value 0.863 | locus YDL035C, strain GPR1, stronger effect = lower value 0.656 | locus YDL040C, strain nat1, stronger effect = lower value 0.923 | locus YDL074C, strain BRE1, stronger effect = lower value 0.452 | locus YDL101C, strain DUN1, stronger effect = lower value 0.655 | locus YDL192W, strain arf1, stronger effect = lower value 0.685 | locus YDR101C, strain arx1, stronger effect = lower value 0.884 | locus YDR137W, strain rgp1, stronger effect = lower value 0.53 | locus YDR162C, strain NBP2, stronger effect = lower value 0.274 | locus YDR195W, strain ref2 1.3 [resistant] | locus YDR297W, strain sur2, stronger effect = lower value 0.899 | locus YDR318W, strain mcm21, stronger effect = lower value 0.792 | locus YDR335W, strain msn5, stronger effect = lower value 0.902 | locus YDR388W, stronger effect = lower value 0.807 | locus YDR392W, strain spt3, stronger effect = lower value 0.406 | locus YDR502C, strain sam2, stronger effect = lower value 0.757 | locus YEL003W, strain gim4, stronger effect = lower value 0.79 | locus YEL037C, strain rad23, stronger effect = lower value 0.904 | locus YEL061C, strain CIN8 (second series), stronger effect = lower value 0.904 | locus YEL061C, strain CIN8, stronger effect = lower value 0.672 | locus YER015W, strain faa2, stronger effect = lower value 0.904 | locus YER016W, strain bim1, stronger effect = lower value 0.918 | locus YER111C, strain swi4, stronger effect = lower value 0.881 | locus YER155C, strain BEM2 (second series), stronger effect = lower value 0.283 | locus YER155C, strain BEM2, stronger effect = lower value 0.734 | locus YER167W, strain BCK2, stronger effect = lower value 0.739 | locus YGL086W, strain mad1, stronger effect = lower value 0.762 | locus YGL167C, strain pmr1, stronger effect = lower value 0.894 | locus YGL173C, strain kem1, stronger effect = lower value 0.798 | locus YGL240W, strain doc1, stronger effect = lower value 0.756 | locus YGL248W, strain PDE1, stronger effect = lower value 0.636 | locus YGL253W, strain hxk2, stronger effect = lower value 0.681 | locus YGR135W, strain pre9, stronger effect = lower value 0.747 | locus YHR013C, strain ard1, stronger effect = lower value 0.771 | locus YHR027C, strain rpn1, stronger effect = lower value 0.916 | locus YHR079C, strain IRE1 (second series), stronger effect = lower value 0.887 | locus YHR129C, strain ARP1, stronger effect = lower value 0.661 | locus YHR142W, strain chs7, stronger effect = lower value 0.584 | locus YHR200W, strain rpn10, stronger effect = lower value 0.868 | locus YIL066C, strain RNR3, stronger effect = lower value 0.55 | locus YIL073C, strain SPO22, stronger effect = lower value 0.66 | locus YIR030C, strain dcg1, stronger effect = lower value 0.804 | locus YJL092W, strain hpr5, stronger effect = lower value 0.884 | locus YJL095W, strain BCK1 (second series), stronger effect = lower value 0.707 | locus YJL164C, strain tpk1, stronger effect = lower value 0.754 | locus YJL166W, strain qcr8, stronger effect = lower value 0.771 | locus YJL168C, strain set2, stronger effect = lower value 0.922 | locus YJL187C, strain SWE1 (second series), stronger effect = lower value 0.668 | locus YJL187C, strain SWE1, stronger effect = lower value 0.9 | locus YJR043C, strain POL32, stronger effect = lower value 0.724
